PubChem BioAssay AID504339 (National Center for Advancing Translational Sciences (NCATS), 2011)
Screen size: about 390,000 compounds; about 17,000 (4.4%) were called active. About 8% were inconclusive and are not listed. The entries come from a sample that favours actives as a whole. Values without a mark were called inactive. The call rests on the fitted dose curve; in most records, active means well fitted inhibition curve with a large enough effect; inconclusive means small, poorly fitted or top-dose-only effect; inactive means no such curve, though single readings can be large or run the other way.

biological target: Lysine-specific demethylase 4A (Homo sapiens) (UniProt O75164); experiment: qHTS Assay for Inhibitors of JMJD2A-Tudor Domain; details: AlphaScreen JMJD2A-Tudor / H3K4me3 peptide binding; series mostly up to 114 µM; activity change, negative = inhibition: at the top concentration; further: nearly all actives have a fitted effect of over 50% in size
On the % scale 0 is the no-effect control and ±100 the full control effect; potency means the concentration at half of the fitted maximal effect.

Sequence of Lysine-specific demethylase 4A (Homo sapiens) (O75164 whole entry, looked up, the tested form may be a part): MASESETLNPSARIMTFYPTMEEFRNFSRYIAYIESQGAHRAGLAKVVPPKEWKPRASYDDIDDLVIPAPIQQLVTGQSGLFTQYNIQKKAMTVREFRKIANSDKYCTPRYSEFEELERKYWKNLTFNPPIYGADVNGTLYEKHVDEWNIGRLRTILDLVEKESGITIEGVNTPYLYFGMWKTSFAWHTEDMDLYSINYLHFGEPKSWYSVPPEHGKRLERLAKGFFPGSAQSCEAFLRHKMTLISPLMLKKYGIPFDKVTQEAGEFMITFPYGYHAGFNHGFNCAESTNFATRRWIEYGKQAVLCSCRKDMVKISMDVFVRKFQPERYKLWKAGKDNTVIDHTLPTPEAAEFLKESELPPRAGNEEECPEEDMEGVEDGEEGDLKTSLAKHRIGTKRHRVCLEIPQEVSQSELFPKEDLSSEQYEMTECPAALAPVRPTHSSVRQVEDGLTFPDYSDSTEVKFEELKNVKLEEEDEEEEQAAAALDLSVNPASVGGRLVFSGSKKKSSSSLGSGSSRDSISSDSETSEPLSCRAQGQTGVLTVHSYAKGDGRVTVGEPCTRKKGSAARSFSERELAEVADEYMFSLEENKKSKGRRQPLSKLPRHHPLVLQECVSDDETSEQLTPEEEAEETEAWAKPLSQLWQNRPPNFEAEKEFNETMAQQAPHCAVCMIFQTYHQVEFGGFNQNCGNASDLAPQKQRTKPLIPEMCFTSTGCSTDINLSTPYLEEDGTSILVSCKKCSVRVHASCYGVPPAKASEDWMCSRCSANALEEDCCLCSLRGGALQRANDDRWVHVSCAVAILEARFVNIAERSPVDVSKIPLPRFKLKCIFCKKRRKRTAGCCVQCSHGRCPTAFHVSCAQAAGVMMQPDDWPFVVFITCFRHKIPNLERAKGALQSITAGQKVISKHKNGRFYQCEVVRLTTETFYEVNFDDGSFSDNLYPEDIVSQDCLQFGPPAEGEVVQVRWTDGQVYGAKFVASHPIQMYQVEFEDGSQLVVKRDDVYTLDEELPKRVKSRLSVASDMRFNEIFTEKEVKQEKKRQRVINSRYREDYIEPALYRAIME

SMILES	activity change, negative = inhibition [%]	Potency
CC(c1ccco1)N(C(=O)Nc1ccccc1)C1CCCCC1 (centres undefined)	-15.1	
N#Cc1cc([N+](=O)[O-])ccc1Oc1cccc(/C=N/NC(=O)c2ccc(Cl)cc2)c1	3.79	
COc1ccc(CCCc2nnc(SCc3nc4ccccc4c(=O)[nH]3)n2C)cc1		15.8 µM (active)
CC(=O)c1ccc(NC(c2ccc(F)cc2)c2nnc(-c3ccccc3)o2)cc1 (centres undefined)	-1	
COc1ccc(Cn2ccc3nc(C)c(C(=O)Nc4ccc(C)c(F)c4)cc3c2=O)cc1	-8.67	
CC(C)(C)C(=O)OCc1nc(-c2ccc(O)c(O)c2)cs1		3.55 µM (active)
Cc1ccc(CCNC(=O)c2ccc(CS(=O)(=O)Cc3cccc(C)c3)o2)cc1	-25.1	
CCO/C=C1\C(=O)N(c2ccc(OCC)cc2)C(=O)c2ccccc21	-24.8	
Cc1ccc(-c2noc(-c3nnn(-c4cccc(C(F)(F)F)c4)c3N)n2)cc1	-19	
CCOc1ccc(N(CC)S(=O)(=O)N2CCCC(C(=O)NCc3ccc(SC)cc3)C2)cc1 (centres undefined)	-20.5	
Cc1cc(C)cc(Nc2ncnc3onc(-c4ccc(F)cc4)c23)c1	19.4	
Cc1cccc2nc(-c3ccc(Cl)s3)c(Nc3ccc4c(c3)OCCO4)n12		31.6 µM (active)
CC(=O)Oc1ccc(OC(C)=O)c2c1C1C=CC2CC1		22.4 µM (active)
Cc1ccc(S(=O)(=O)N2CCN(c3nc(-n4cnc5ccccc54)nc4ccccc34)CC2)cc1	-23.4	
CCN(CC)CCOc1ccc2c(c1)C(=NNC(=O)c1ccccn1)c1cc(OCCN(CC)CC)ccc1-2		25.1 µM (active)
COc1cc(OC)c(NC(=O)c2nc(-c3ccncc3)no2)cc1Cl	-1.64	
COc1ccc(CCNS(=O)(=O)c2cccc3cccnc23)cc1OC	-18.8	
O=C(Cn1c(=O)n(Cc2cccs2)c(=O)c2cccnc21)Nc1ccc(F)cc1	-9.09	
C#CCOCCOCCOCCNc1nc(N2CCN(C(=O)Cn3cc(CCO)nn3)CC2)nc(N2CCN(C(=O)[C@H](CCCCN)n3cc(CCCC)nn3)CC2)n1	-18.8	
c1coc(CCNc2ncnc3ccc(-c4ccc5c(c4)OCO5)cc23)c1		56.2 µM (active)
NC(=O)C1CCN(Cc2nc3c(Br)cc(Br)cc3c(=O)[nH]2)CC1		3.16 µM (active)
CCCC(=O)Nc1ccc(NC(=O)c2sc3ccccc3c2Cl)cc1	-8.17	
CCN(CC)c1ccc(C2C(C(N)=O)=C(C)Nc3nc(SCc4ccccc4)nn32)cc1 (centres undefined)	-2.39	
CC(OC(=O)c1ccc(Cl)cc1O)C(=O)NCCC1=CCCCC1 (centres undefined)	-8.22	
CCC(=O)NNc1cc(=O)c2c(=O)n(C)c(=O)n(C)c2[nH]1	-10.3	

SMILES	activity change, negative = inhibition [%]	Potency
COc1cccc(NC(=S)NC(=O)c2c(Cl)c(C)nn2C)c1		89.1 µM (active)
O=[N+]([O-])c1ccc(Oc2ccc(F)cc2Br)c2ccncc12		44.7 µM (active)
COc1ccccc1CN1CCCC(N2CCN(c3ccc(F)cc3)CC2)C1 (centres undefined)	-23.8	
O=C(CCS(=O)(=O)c1ccccc1)N(Cc1cccnc1)c1nc2c(F)cccc2s1	-11	
CCc1ccc(NC(=O)CCS(=O)(=O)c2cc3c(cc2Cl)NC(=O)CO3)cc1	-16.8	
Cc1cc(NC(=O)CCN2CCN(Cc3ccccc3)CC2)ccc1Br	-31.5	
Cc1oc(-c2ccccc2Cl)[n+]([O-])c1C	-11.7	
O=C(CCSCc1cccc(F)c1)NCc1ccccc1	-0.612	
Cc1cccc(-n2c(N)c(C(=O)N3CCN(C)CC3)sc2=S)c1		79.4 µM (active)
COC(=O)c1ccccc1NS(=O)(=O)c1ccc2[nH]c(=O)[nH]c2c1	-11.8	
CC(=O)c1c(C)n(-c2ccc(N(C)C)cc2)c2ccc(OCC(N)=O)cc12		79.4 µM (active)
CCCn1c(=N)n(CC(O)COc2ccccc2OC)c2ccccc21 (centres undefined)	-15.5	
CCOc1ncccc1C(=O)NNC(=O)c1cccc(S(=O)(=O)Nc2ccccc2OC)c1	-5.52	
CC(=O)Nc1nc(N(C)C)nc(N(C)C)n1	-0.687	
COc1ccc(CC(=O)NCCc2sc3nc(-c4ccc(OC)cc4)nn3c2C)cc1	-20.8	
O=S1(=O)CCN(Cc2ccccc2Cl)CC1	-8.11	
Cc1ccccc1CN1CCC(CNC(=O)c2cc3ccc4cccnc4c3[nH]2)CC1	-27.2	
O=C(CNC(=O)c1ccc(Cl)cc1Cl)OC(C(=O)Nc1cc(C(F)(F)F)ccc1Cl)c1ccccc1 (centres undefined)	-11	
COc1ccc(CCn2c3c(c(=O)[nH]c2=S)CN(C(C)C)CN3)cc1OC	-21.8	
O=C(CC1N=C2c3ccccc3N=C(SCc3ccc(F)cc3)N2C1=O)NCc1cccs1 (centres undefined)	-21	
COc1ccc(CCNC(=O)c2cc(=O)c3c(C)cc(C)cc3o2)cc1OC	-22.9	
O=C(COc1ccccc1)OCc1cc(=O)n2nc(-c3cccs3)sc2n1	-35	
CC(C)(C)c1ccc(C(=O)NCC(c2ccc(Cl)cc2)N2CCOCC2)cc1 (centres undefined)	-21.9	
Cn1c(=O)n(Cc2c(F)cccc2Cl)c(=O)c2c1nc1n2CCN1c1ccc(F)cc1	-7.24	
